# Reference: PubChem BioAssay AID1851 (National Center for Advancing Translational Sciences (NCATS), 2009)
# Out of some 16,000 compounds screened, about 5,100 (32%) were called active. Not shown: some 25% with an inconclusive outcome. The list shows a part of the results. A number with no mark means an inactive call. Calls follow the shape of the dose curve; as a rule, active = well fitted curve in the direction sought with a large enough effect; inconclusive = small, poorly fitted or top-dose-only effect, or effect the other way; inactive = no such curve, though single readings can be large or run the other way.
# Target: Cytochrome P450 3A4 (Homo sapiens) (UniProt P08684)
# Sequence (P08684 whole entry, looked up): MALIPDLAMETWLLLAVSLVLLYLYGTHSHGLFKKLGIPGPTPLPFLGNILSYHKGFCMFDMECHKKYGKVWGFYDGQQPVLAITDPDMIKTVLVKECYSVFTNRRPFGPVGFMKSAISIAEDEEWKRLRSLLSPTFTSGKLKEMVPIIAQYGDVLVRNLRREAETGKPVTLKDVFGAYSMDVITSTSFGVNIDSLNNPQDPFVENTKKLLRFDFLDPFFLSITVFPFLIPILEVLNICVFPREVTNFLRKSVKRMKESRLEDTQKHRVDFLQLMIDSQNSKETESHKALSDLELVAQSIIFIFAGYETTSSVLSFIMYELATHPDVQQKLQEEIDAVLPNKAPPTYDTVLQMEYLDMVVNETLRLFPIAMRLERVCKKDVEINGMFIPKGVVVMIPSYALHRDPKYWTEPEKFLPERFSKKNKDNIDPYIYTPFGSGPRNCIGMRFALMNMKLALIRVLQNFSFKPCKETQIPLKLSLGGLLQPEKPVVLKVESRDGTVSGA
# Assay: Cytochrome panel assay with activity outcomes
# Settings: recombinant CYP, pro-luciferin dealkylation, luminescence, p450-cyp3a4; series mostly up to 57.1 µM
# % is scaled to controls: 0 for no effect and ±100 for the full control effect.
SMILES,"activity, negative = inhibition",AC50
CC(C)CNS(=O)(=O)c1cc(C(=O)N2CC(C)OC(C)C2)c(Cl)cc1Cl (stereo unspecified),,3.16 µM (active)
O=C(O)c1cc(=O)c2c(Cl)cc(Cl)cc2[nH]1,,inactive
C=CCn1c(-c2cccn(Cc3ccccc3)c2=O)n[nH]c1=S,,12.6 µM (active)
CN(C)CC/C=C1\c2ccccc2COc2ccccc21,,inactive
CCc1nnc(NC(=O)c2c(C)nn(-c3ccccc3)c2Cl)s1,4.89% [at 2.29 µM],
COc1ccc(CNc2ncnc3ccc(-c4ccoc4)cc23)c(OC)c1,,3.16 µM (active)
O=[N+]([O-])c1ccc(/C=N/Nc2cc(Cl)nc(-c3ccccc3)n2)cc1,,inactive
CCOc1cc(/C=C2\CCC/C(=C\c3cc(Cl)c(O)c(OCC)c3)C2=O)cc(Cl)c1O,-14.8% [at 2.29 µM],
CCOC(=O)c1c(NC(C)=O)sc2c(OC)cccc12,,2 µM (active)
Cn1cccc1/C=N/NC(=O)c1sc2ccccc2c1Cl,,8.91 µM (active)
COc1ccc(C(=O)C(OC(=O)CNC(=O)c2ccco2)c2ccccc2)cc1 (stereo unspecified),,14.1 µM (active)
CCCn1nc2cc(C(=O)NCc3ccc4c(c3)OCO4)ccc2c1OCC,32.6% [at 2.29 µM],
C[C@@H](N)C(=O)O,,inactive
CCCCCC(=O)Nc1cccc(-c2nc3ncccc3o2)c1,,15.8 µM (active)
CC(=O)NCCNc1nc(-c2ccc(C(=O)N(C)C)cc2)nc2ccccc12,,inactive
CC(C)C(=O)Nc1ccc(NC(=O)c2cccnc2)cn1,,inactive
CCOC(=O)c1ccc(Cl)c(NC(=O)c2ccc(-c3ccccc3)cc2)c1,6.61% [at 11.4 µM],
C[C@@](N)(Cc1c[nH]c2ccccc12)C(=O)O,-19.3% [at 11.4 µM],
Cc1cccc(/C=N\Nc2cn[nH]c(=O)c2Cl)c1,,15.8 µM (active)
COc1ccc(S(=O)(=O)N2CCN(CC(=O)Nc3cc(OC)cc(OC)c3)CC2)cc1,,3.98 µM (active)
COC(=O)Cn1cnc(=O)c(C#N)c1/C=C/N(C)C,,inactive
O=c1oc2ccccc2cc1-c1csc(NN=C2CCCCC2)n1,,3.98 µM (active)
CCCN(CCC)C(=S)NC(=O)c1ccc(Cl)cc1Cl,,14.1 µM (active)
CC(=O)C[C@H](c1ccc([N+](=O)[O-])cc1)c1c(O)c2ccccc2oc1=O,,inactive
COc1ccc(NS(=O)(=O)c2cc(-c3nnnn3C)ccc2OC)cc1,-15.9% [at 11.4 µM],
COc1ccccc1CN1CC[C@@]2(CCCN(C(C)=O)C2)C1,,inactive

SMILES,"activity, negative = inhibition",AC50
Cc1ccccc1S(=O)(=O)Oc1ccccc1C(=O)Oc1ccccc1,-12.1% [at 2.29 µM],
COC(=O)C/C=C\[C@@H](C)[C@@H](/C=N\O[C@@H](C)c1cn([C@H]2COC[C@H]2O)nn1)OC,-29.8% [at 11.4 µM],
CC(C)c1ccc(/C(C(=O)O)=C(\O)C(=O)O)cc1,-12.9% [at 11.4 µM],
O=C(O)CN(CCN(CC(=O)O)CC(=O)O)CC(=O)O.[Mn],1.35% [at 11.4 µM],
C[C@]12CC3CC(N)(C1)C[C@@](C)(C3)C2,,inactive
Cc1ccc(N2C(=O)c3n[nH]c(C)c3C2c2ccccn2)cc1 (stereo unspecified),,14.1 µM (active)
COc1ccc2c(c1)-c1ccccc1S(=O)(=O)N2C,,inactive
CCN1CCN(C(=O)N[C@H](C(=O)N[C@@H]2C(=O)N3C(C(=O)O)=C(CSc4nnnn4C)CS[C@@H]23)c2ccc(O)cc2)C(=O)C1=O,,inactive
c1ccc(C2OCC3(CO2)COC(c2ccccc2)OC3)cc1 (stereo unspecified),,inactive
CCOc1cc2[nH]c(=O)n(CCCC(=O)NCc3ccc(OC)cc3)c(=O)c2cc1OCC,,2.51 µM (active)
Cc1cccc(CNc2cc(-c3ccccc3CN(C)C)ncn2)c1,,15.8 µM (active)
C=CCn1cc(/C=N\NC(=O)c2cc3c(ccc4ccccc43)o2)c2ccccc21,,10 µM (active)
COc1ccc(Oc2c(Cl)cnn(-c3ccccc3)c2=O)cc1,,14.1 µM (active)
CN(Cc1n[nH]c(=S)n1C)S(=O)(=O)c1ccccc1,,inactive
CCOc1cc(CNCCO)cc(Br)c1OCc1ccccc1Cl,,2 µM (active)
CCOC(=O)N1CCN(C(=O)CSCc2ccc(Cl)cc2)CC1,,4.47 µM (active)
COC(=O)c1cc(C#N)c(NCc2ccc(Cl)cc2Cl)nc1C,,inactive
Cc1ccc(-n2cnc(=O)c3cccnc32)cc1,-3.53% [at 2.29 µM],
COc1cccc(-c2nc(NCc3ccccc3OC)c3ccccc3n2)c1,,3.98 µM (active)
COc1c(/C=N/Nc2ccc([N+](=O)[O-])cc2[N+](=O)[O-])c(C)nn1-c1ccccc1,,inactive
Cc1ccc(Nc2nc(Cl)nc(N(C)C#N)n2)cc1,,11.2 µM (active)
O=C1CC(c2ccc3c(c2)OCO3)CN1 (stereo unspecified),-2.08% [at 2.29 µM],
CC1(CCC#N)N=C(SCCC#N)N(c2ccccc2)C1=O (stereo unspecified),,inactive
NC(N)=NC(=O)c1nc(Cl)c(N2CCCCCC2)nc1N,,inactive
CCCCC(=O)NC(Nc1cc(C)ccn1)(C(=O)OCC)C(F)(F)F (stereo unspecified),,7.08 µM (active)
c1ccc(CNc2ncnc3ccc(-c4cccnc4)cc23)cc1,,1.26 µM (active)

SMILES,"activity, negative = inhibition",AC50
O=c1cc(N2CCCCC2)c(-c2ccccc2)nn1Cc1ccccc1Cl,,10 µM (active)
Cc1c(C(=O)O)oc2ccc(S(=O)(=O)NCc3ccc4c(c3)OCO4)cc12,,15.8 µM (active)
COc1cccc(Cn2c(=O)c(-c3ccccc3)nc3cnc(N(C)C)nc32)c1,,6.31 µM (active)
C/C(=N\OC(=O)c1ccccc1F)c1nccs1,,inactive
CC1=C(C(N)=O)C(c2ccccn2)n2nc(SCc3ccccc3Cl)nc2N1 (stereo unspecified),,6.31 µM (active)
O=C(CSc1nc2ccccc2o1)Nc1ccccc1N1CCCCCC1,,3.98 µM (active)
O[C@H](CCCN1CCN(c2ncc(F)cn2)CC1)c1ccc(F)cc1,,inactive
Nc1nc2c(ncn2COCCO)c(=O)[nH]1,,inactive
Cc1ccccc1-c1cc(C(=O)n2cccn2)c2cc(Cl)ccc2n1,,inactive
CS(=O)(=O)c1ccc(/C=N\NC(N)=S)cc1,-4.4% [at 11.4 µM],
Cc1cc(Cl)ccc1OCCCC(=O)N1CCN(C)CC1,,12.6 µM (active)
CCN(CC)S(=O)(=O)c1cccc2c(N(C)C)cccc12,,inactive
N=C(N)SCCN,,inactive
Cc1ccc2nc(SCC(=O)c3ccc4c(c3)OCO4)[nH]c2c1,,2.24 µM (active)
CCN(CC)c1ncnc2c1sc1nc(C)cc(C)c12,,12.6 µM (active)
CN(C)CCNC(=O)C1CCCNC1=O (stereo unspecified),,inactive
COc1cc(OC)c2c(c1)C(=O)c1cc(OC)cc(OC)c1C2=O,,3.55 µM (active)
COc1ccc(-n2c(=O)cnc3cnc(N4CCNCC4)nc32)cc1,,inactive
COc1ccc(CNCCC(c2ccc(OC(C)C)cc2)C(C)C)cc1OC (stereo unspecified),,1.41 µM (active)
Cc1ccccc1/C=C\C1=NCCN1,,inactive
COc1cc(N2CCOCC2)ncn1,,inactive
CN(C)Cc1ccccc1-c1ccc2ncnc(N3CCOCC3)c2c1,,20 µM (active)
CCN(c1ccccc1)S(=O)(=O)c1ccc(NC(=S)NC(=O)c2ccc(Br)o2)cc1,,inactive
O=C(O)C1C2CCC(C2)C1C(=O)NCc1ccco1 (stereo unspecified),,inactive
CC(C)NC[C@H]1CCc2cc(CO)c([N+](=O)[O-])cc2N1,,inactive
COc1ccccc1CN1CC[C@@]2(CCCN(C(=O)c3ccco3)C2)C1,,20 µM (active)

SMILES,"activity, negative = inhibition",AC50
Cc1cc(N2CCN(C)CC2)n2nc(-c3ccc(Cl)cc3)nc2n1,-14.4% [at 11.4 µM],
CCOCCCn1cnc2c([nH]c3cc(OC)ccc32)c1=O,,inactive
CCC1(C)CC(CCNS(=O)(=O)c2ccc(C)cc2)(c2ccc(C)cc2)CCO1 (stereo unspecified),,3.55 µM (active)
O=C(C[n+]1cccc(NC(=O)c2ccccc2)c1)c1ccc(NC(=O)c2ccccc2)cc1,9.66% [at 2.29 µM],
CCN(CC)C(=O)c1cc2cc([N+](=O)[O-])ccc2s1,20.4% [at 11.4 µM],
CN(Cc1ccco1)c1cc(-c2ccoc2)ncn1,,inactive
C[C@@H]1CCCC(CC(=O)O)(CC(=O)O)C1,-9.8% [at 11.4 µM],
Cc1ccc(/C=N/n2c(COc3ccccc3)n[nH]c2=S)s1,,inactive
COc1ccc(NC(=O)N2CCCC3(CCN(S(=O)(=O)c4ccccc4)CC3)C2)cc1,,7.94 µM (active)
Nc1ccc(S(=O)(=O)Nc2ccccn2)cc1,,inactive
Cc1nn(Cc2ccc(Cl)cc2Cl)c(C)c1NC(=O)c1sc2ccccc2c1Cl,,7.08 µM (active)
C[C@@H](C(=O)Nc1ccc2ccccc2c1)[C@@H]1C[C@@]1(C)[C@@H](NC(=O)c1cnccn1)c1ccccc1,,1 µM (active)
COc1cccc(C2=CC(c3ccccc3)n3nnnc3N2)c1 (stereo unspecified),,inactive
O=C(COC(=O)c1cccnc1)c1ccc(Cl)c(Cl)c1,,0.562 µM (active)
C=CC[C@@H]1C=C[C@H](O/N=C\[C@@H](C)[C@H](OCc2ccccc2)C(C)C)[C@H](CO)O1,,3.98 µM (active)
CCCNC(=O)OC[C@@H]1O[C@H](CCO/N=C(\C)CCC(=O)OC[C@@H]2O[C@H](c3ccccc3)C=C[C@@H]2Oc2ccc(OC)cc2)C=C[C@@H]1Oc1ccc(OC)cc1,,5.01 µM (active)
CCCOc1ccc(Cn2c(C)nc([N+](=O)[O-])c2SCC(O)COC)cc1[N+](=O)[O-] (stereo unspecified),,14.1 µM (active)
Cc1cc(-c2cc(C)c(O)c(C(C)(C)C)c2)cc(C(C)(C)C)c1O,-12.3% [at 11.4 µM],
COc1ccc(N2CCC(CNC(=O)Nc3ccc(OC)cc3OC)C2)cc1 (stereo unspecified),,7.08 µM (active)
O=C(O)Cc1ccc(O)c(O)c1,,inactive
COc1ccc(CNc2cc(-c3cccnc3)ncn2)c(OC)c1,,1.58 µM (active)
CC(/C=C1\N=C(SCc2ccccc2Cl)SC1=O)=C\c1ccccc1,,14.1 µM (active)
Cc1sc2nc(SCc3nc(-c4cccs4)no3)n(-c3ccccc3)c(=O)c2c1C,,inactive
